Rows were chosen to be rich in hits. Some 3.5% of all compounds tested hit in one or more screens of this group.
FBW7 activator: activators of human E3 ligase FBW7. Q969H0. AlphaScreen FBW7–phospho-cyclin E peptide binding, activator screen. normalized activity (activation), % at 26.1 µM. 0.13% of 650,000 active. AID 1259310; in the data active = normalized activity above about 1.9%;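 also: purified mutant Fbw7 with reduced substrate affinity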
Target sequence (Q969H0 whole entry, looked up): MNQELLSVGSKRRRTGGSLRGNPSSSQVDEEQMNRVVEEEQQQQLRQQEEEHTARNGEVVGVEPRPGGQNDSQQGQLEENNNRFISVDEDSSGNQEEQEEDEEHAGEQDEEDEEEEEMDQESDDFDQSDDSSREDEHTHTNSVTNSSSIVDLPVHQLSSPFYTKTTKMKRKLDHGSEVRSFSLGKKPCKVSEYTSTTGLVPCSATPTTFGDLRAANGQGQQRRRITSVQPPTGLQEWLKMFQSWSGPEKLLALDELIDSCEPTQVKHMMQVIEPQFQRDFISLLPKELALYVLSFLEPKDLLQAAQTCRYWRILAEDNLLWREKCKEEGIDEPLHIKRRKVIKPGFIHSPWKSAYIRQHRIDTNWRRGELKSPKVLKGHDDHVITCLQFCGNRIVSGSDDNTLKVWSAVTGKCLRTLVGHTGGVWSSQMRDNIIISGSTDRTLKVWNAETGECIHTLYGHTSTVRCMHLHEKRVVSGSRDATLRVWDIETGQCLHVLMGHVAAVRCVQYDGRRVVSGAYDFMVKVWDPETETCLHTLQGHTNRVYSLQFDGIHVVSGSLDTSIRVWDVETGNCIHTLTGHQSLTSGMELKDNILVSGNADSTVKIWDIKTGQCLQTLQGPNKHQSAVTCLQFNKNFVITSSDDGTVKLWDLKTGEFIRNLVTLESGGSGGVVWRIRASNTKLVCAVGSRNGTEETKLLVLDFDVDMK
GPR151 activ: activates the human receptor GPR151. activation, % at 11.2 µM. PathHunter beta-arrestin GPR151 cells, luminescence. 1% of 650,000 active; in the data active = activation above about 4.9%;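 also: 0% = median of compound wells and 100% = cells with positive control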
MITF primary: blocks human microphthalmia-associated transcription factor. O75030. AlphaScreen MITF homodimerization, bead proximity signal. AID 1259374. inhibition, % at 2.6 µM. 0.91% of 650,000 active; in the data active = inhibition above about 50%;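 also: 0% = vehicle wells with protein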
TEAD-YAP block: TEAD-YAP interaction inhibition | 1.4% of 640,000 active | HEK-TIYL cells, TEAD-Gal4/YAP UAS-luciferase luminescence | inhibition, % at 9.12 µM; in the data active = inhibition above about 32%;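 also: 0% = median of test compound wells and 100% = reference inhibitor wells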
GPR151 conf act: confirmation of human GPR151 activators; shares compounds with GPR151 activ; GPR151 PathHunter beta-arrestin cells, luminescence, 90 min; % of EA-reagent control over plate median; activation, % at 11.2 µM; 6,700 tested, under 10 active;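 active = mean percent activation across replicates above the confirmation screen cutoff of 4.91%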
GPR119 counter: GPR119 activation, counter-screen for GPR151 activators | shares compounds with GPR151 activ | GPR119 PathHunter beta-arrestin cells, luminescence, 90 min; 0 = compound-well median, 100 = enzyme-acceptor control | activation, % at 11.2 µM | 0.3% of 6,700 active;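 active = mean percent activation in the counterscreen above 29.09%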;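 also: counterscreen on off-target GPR119 to flag nonselective hits from the GPR151 activator screen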
The depositor's hits bear a star; . = not tested or not shown.

SMILES	FBW7 activator	GPR151 activ	MITF primary	TEAD-YAP block	GPR151 conf act	GPR119 counter
S=C(NC1CCCCC1)N1CCN(Cc2ccco2)CC1	0.5	2.7	-20.9	-15.9	.	.
CCOC(=O)C(CC1=CNC2C=CC=CC12)NC(=O)CN1C(=O)c2ccccc2C1=O (stereo not given)	-0.1	7.7*	-6.0	-6.3	-0.1	10.6
COc1ccc(C(=O)COC(=O)c2c(F)cccc2F)cc1	0.7	-8.5	10.2	-13.0	.	.
COc1ccccc1C(=O)Nc1cccc(N2CCC(NCc3ccsc3)CC2)c1	-0.2	-1.0	-9.5	-11.6	.	.
COc1ccc(Cl)cc1S(=O)(=O)N1CCCC(C(=O)NCC(N)=O)C1 (stereo not given)	-0.1	7.4*	-1.7	-5.9	0.6	5.5
COc1ccccc1CN1CCC2(CCC(CNC(=O)c3ccn(C)n3)O2)CC1 (stereo not given)	0.2	6.4*	-3.0	3.3	0.1	-2.5
Cc1cc(C(=O)COc2ncnc3sccc23)c(C)n1CC1COc2ccccc2O1 (stereo not given)	0.0	-0.8	13.6	5.0	.	.
CCc1ccc(-n2c(C)nc3cc(C(=O)NCCc4ccc(OC)c(OC)c4)ccc32)cc1	0.0	5.1*	-4.8	8.5	-0.6	-9.8
Nc1ccc2nc(SCC(=O)Nc3ccccc3)sc2c1	0.1	2.3	3.8	-38.0	.	.
CCOC(=O)C(NC(=O)/C(=C\c1ccc(F)cc1)NC(=O)c1ccccc1)C(C)C (stereo not given)	0.2	7.5*	16.9	12.8	-0.3	-5.3
O=C(COc1ccc(Cl)cc1Cl)N/N=C\c1ccc([N+](=O)[O-])s1	0.0	5.7*	6.6	10.1	-1.2	-12.3
CCOC(=O)NC(Nc1sc2c(c1C(N)=O)CCC2)(C(F)(F)F)C(F)(F)F	0.1	0.8	-7.9	-2.1	.	.
CC(=O)C1=NN(c2ccccc2)C(c2ccccc2OCc2ccc(Cl)cc2)N1c1ccc(Cl)cc1 (stereo not given)	0.3	-1.9	-25.6	1.2	.	.
CC(=O)c1c(C)[nH]c(C(=O)OCC(=O)Nc2ccc(Cl)cc2)c1C	0.1	1.8	-6.4	11.8	.	.
Clc1cc2c(cc1-c1nc(-c3ccccc3)c(-c3ccccc3)[nH]1)OCO2	0.1	6.6*	46.7	-1.0	2.5	19.7
O=C(c1ccc(N2CCCC2=O)cc1)N1CCc2ccccc2C1	-0.1	-0.5	-1.6	-4.7	.	.
NC(=O)CCN(CCC(N)=O)S(=O)(=O)c1ccccc1	0.4	6.6*	13.8	-1.8	-1.2	-4.4
N#C/C(=C\c1cc(Cl)cc(Cl)c1OCc1ccc(Cl)cc1Cl)c1nn(CCO)c(N)c1C#N	-0.1	-0.9	1.3	4.6	.	.
N#Cc1ccc(NC(=O)COc2nncc3ccccc23)cc1	0.0	1.6	-2.2	0.4	.	.
CC(C(=O)NCc1cccc(F)c1)n1sc2ccccc2c1=O (stereo not given)	-0.2	2.4	-3.8	-10.8	.	.
Cc1c(C(=O)C(=O)NC(C)C)c2ccccc2n1C	0.2	6.3*	6.5	-1.8	0.2	3.4
O=C(Nc1cccc(Cl)c1)N1CCN(c2ccc(Nc3cccnc3)nn2)CC1	0.1	6.1*	15.8	-3.8	0.8	1.3
O=C(CCCn1c(=O)oc2ccccc21)NNC(=O)COc1ccc(F)cc1	0.1	5.7*	12.8	-0.8	-0.3	-7.8
O=c1[nH]c2nc(-c3cccc(CO)c3)cnc2n1Cc1cccnc1	0.1	-0.7	-3.6	-7.7	.	.
CCOc1ccccc1Nc1ccc(C(=O)N2CCCC2)cn1	0.0	8.7*	12.9	8.0	0.3	4.3
SMILES	FBW7 activator	GPR151 activ	MITF primary	TEAD-YAP block	GPR151 conf act	GPR119 counter
Cc1nn(C(=O)Cn2ccc([N+](=O)[O-])n2)c(C)c1I	0.5	5.3*	2.6	5.0	-0.3	1.3
CC(C)CCNC(=O)c1ccc(N(Cc2ccccc2Cl)S(C)(=O)=O)cc1	0.2	7.9*	23.8	-2.4	0.0	-7.1
O=C1CC(C(=O)O)S/C(=N/N=C\c2ccco2)N1 (stereo not given)	-0.4	0.3	9.2	1.9	.	.
O=C(CN1C(=O)COc2ccccc21)Nc1cccc(F)c1	-0.1	5.2*	10.5	-6.7	0.2	8.5
CC[n+]1c(/C=C2\Sc3ccc(-c4ccccc4)cc3N2CCO)ccc2cc(OC)ccc21	-1.2	13.9*	-22.4	91.1*	-0.3	-0.1
CCOCC(=O)Nc1ccc(-c2cn3nc(OC)ccc3n2)cc1	0.4	-2.6	9.0	3.7	.	.
CCCCC[C@H](O)/C=C/[C@H]1C=CC(=O)[C@@H]1CCCCCCC(=O)O	.	2.6	-12.2	.	.	.
COc1ccc2sc(N(Cc3cccnc3)C(=O)c3ccccc3[N+](=O)[O-])nc2c1	-0.5	8.6*	-2.8	-0.8	-1.0	-0.7
Cc1cccc(Nc2nc(O)c(/C=C3\C(=O)C=Cc4ccccc43)s2)c1	0.9	-0.9	-13.5	-0.1	.	.
CC(C)CCn1c(-c2ccccc2)nc2ccccc21	0.1	8.6*	-10.9	7.4	0.4	0.9
Cc1ccc(-c2nnn(CC(=O)c3ccc4c(c3)OCCO4)n2)cc1	-0.1	-0.7	-10.6	-3.6	.	.
Cc1onc(-c2ccccc2Cl)c1C1=N/C(=C\c2ccc(Br)cc2)C(=O)O1	-0.1	0.3	6.5	-3.9	.	.
O=C(CCc1ccccc1)Nc1ccc(C(=O)N2CCCCC2)cc1	0.0	0.3	-15.5	3.0	.	.
CC(Sc1nncs1)C(=O)NC(C)c1ccccc1 (stereo not given)	0.1	5.2*	-5.5	-2.1	1.3	-5.3
CS(=O)(=O)N1CCN(C(=S)NCc2ccc(Cl)cc2)CC1	0.2	6.8*	12.5	5.6	0.3	1.9
Cn1c(=O)n(Cc2ccccc2)c(=O)c2c1nc(NN)n2Cc1ccccc1	0.0	1.2	-1.8	-11.7	.	.
CCOc1ccc(S(=O)(=O)Nc2ccc(-c3cn4ccccc4n3)cc2)cc1	-0.1	4.5	-0.5	0.3	.	.
NCC(=O)NCC(=O)OCc1ccccc1	0.1	7.5*	-2.8	6.2	0.9	7.5
Cc1cc(NC(=O)Cn2cc([N+](=O)[O-])cn2)n(-c2ccccc2)n1	-0.1	2.6	-2.6	-13.3	.	.
COc1cc(C2NC(=O)c3c(sc4c3CCN(C)C4)N2)ccc1O (stereo not given)	-0.1	-0.1	2.7	15.8	.	.
CC(=O)NC1=NC(=O)/C(=C/c2ccc(OCc3ccc([N+](=O)[O-])cc3)cc2)S1	0.2	5.0*	16.5	1.1	0.5	-4.2
CCN(CCO)c1ccc(NC2=C(NC(C)=O)C(=O)c3ccccc3C2=O)cc1	0.1	5.1*	7.8	61.5*	0.1	12.4
CCC(C)NC(=O)CN(Cc1ccccc1)S(=O)(=O)c1ccc(Br)cc1 (stereo not given)	0.1	-0.8	-1.9	-21.4	.	.
O=C(/C=C\N1CCCCC1)c1ccc(Cl)cc1	0.1	6.1*	15.2	-12.5	-1.8	-25.7

Screening results deposited in PubChem BioAssay by The Scripps Research Institute Molecular Screening Center.
